# Results reported in publication PMC5540273 (PLoS ONE, 2017).
# What was measured:
# Details in all cases: concentration: 1 μM, replicates: in singlicate; n = 1
# [1] = tested on: EPHB4
# [2] = tested on: EPHB6
# [3] = tested on: ERBB2
# [4] = tested on: ERBB3
# [5] = tested on: ERBB4
# [6] = tested on: T1, ERK1
# T1 construct: gene MAPK3
# [7] = tested on: T2, ERK2
# T2 construct: gene MAPK1
# [8] = tested on: T3, ERK3
# T3 construct: gene MAPK6
# [9] = tested on: T4, ERK4
# T4 construct: gene MAPK4
# [10] = tested on: T5, ERK5
# T5 construct: gene MAPK7
# [11] = tested on: T6, ERK8
# T6 construct: gene MAPK15
# [12] = tested on: ERN1
# [13] = tested on: T7, FAK
# T7 construct: gene PTK2
# [14] = tested on: FER
# [15] = tested on: FES
# [16] = tested on: FGFR1
# [17] = tested on: FGFR2
# [18] = tested on: FGFR3
# [19] = tested on: FGFR4
# [20] = tested on: FGR
# 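Also: KINOMEscan kinase panel screen.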
Compound,%Inh [1],%Inh [2],%Inh [3],%Inh [4],%Inh [5],%Inh [6],%Inh [7],%Inh [8],%Inh [9],%Inh [10],%Inh [11],%Inh [12],%Inh [13],%Inh [14],%Inh [15],%Inh [16],%Inh [17],%Inh [18],%Inh [19],%Inh [20]
CC(C)c1ccc(O)cc1Nc1ccnc2ccc(C(F)(F)F)cc12 [GW482059],0%,0%,10%,0%,0%,0%,0%,0%,0%,0%,17%,8%,0%,14%,0%,10%,2%,5%,57%,9%
O=C1NC(=O)C(c2ccc(Cl)cc2)=C1Nc1ccc(O)cc1 [SB-340867],0%,0%,0%,0%,26%,0%,0%,0%,0%,0%,29%,0%,0%,4%,0%,0%,0%,0%,0%,12%
COc1ccc(CSc2nnc(-c3ccc4nccn4c3)o2)cc1C(F)(F)F,16%,0%,0%,9%,0%,0%,0%,18%,0%,1%,39%,0%,0%,4%,14%,4%,4%,0%,0%,19%
O=C(Nc1n[nH]c2cc(-c3ccsc3)ccc12)C1CC1 [SB-732932],9%,18%,0%,5%,9%,0%,7%,0%,1%,3%,92.4%,8%,6%,0%,0%,1%,0%,3%,0%,13%
COc1nccc(-c2c(-c3ccc(F)cc3)ncn2CCCN2CCOCC2)n1 [SB-282852],0%,17%,40%,46%,4%,0%,0%,0%,0%,0%,4%,16%,0%,0%,0%,46%,0%,0%,0%,1%
COc1cccc(NC(=O)Nc2ccc(C)c(-c3ccc(C(=O)Nc4ccncc4)cc3)c2)c1 [GSK1398474],8%,26%,0%,0%,25%,7%,0%,7%,1%,0%,1%,1%,13%,42%,12%,9%,0%,28%,3%,32%
Nc1cccc(-c2ccc3c(N)n[nH]c3c2)n1 [GSK2192730],5%,0%,0%,0%,0%,0%,0%,0%,35%,8%,0%,24%,0%,0%,0%,0%,0%,0%,0%,10%
COc1ccc2cc(-c3nc(-c4ccccc4C(C)C)[nH]c3-c3ccncc3)ccc2c1 [SB-660566],6%,0%,5%,0%,52%,0%,0%,0%,15%,0%,0%,14%,0%,0%,0%,0%,12%,13%,20%,21%
CNCc1ccc2nc(NC(=O)c3ccc(C(C)(C)C)cc3)cn2c1,1%,6%,17%,31%,9%,1%,0%,0%,0%,6%,2%,9%,3%,1%,1%,0%,0%,6%,0%,0%
Cc1ccccc1-c1cc(-c2c[nH]nc2-c2ccccn2)ccn1 [GW680061],10%,4%,22%,0%,25%,1%,0%,0%,25%,0%,0%,0%,0%,2%,0%,0%,0%,0%,0%,15%
